High-throughput results from PubChem BioAssay.
Compounds with a hit are over-represented: about 4.1% of the library has one in this group of screens.
beta cell repl = MIN6 beta-cell proliferation induction; MIN6 cells proliferation, ATPlite luminescence, 48 h; cells starved in 0.2% serum; 100% = growth in 10% serum; 330,000 tested, 0.29% active; proliferation, % at 10 µM;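 active means compounds whose signal lies at least 3.5 SD above the mean of all wells on their plate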;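 further: 0% = DMSO-treated cells in low-serum medium and 100% = 10% serum control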
p-CIP stab down = compounds decreasing mouse p/CIP protein stability | Q05BA5 | F442A p/CIP-EGFP cells, EGFP fluorescence, 16 h | decrease of EGFP signal, % at 10 µM | 290,000 tested, 0.01% active | AID 1984;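 active means EGFP signal decrease of at least 30% at 10 µM or well 3 SD below plate mean, unless failing retest; inactive means the rest, including hits failing retest or dose response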
NR3A LBD binder = modulates the human NR3A ligand-binding domain | NR3A LBD differential scanning fluorimetry, Tm shift; 0% = protein alone, 100% = glycine-bound protein | 340,000 tested, 2.5% active | Tm shift relative to glycine control, % at 25 µM;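 active means melting temperature shift of at least 10% of the positive control shift, at one fixed dose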
FAS-TE inh = inhibitors of human fatty acid synthase thioesterase domain. AID 602261. 360,000 tested, 0.67% active. inhibition, % at 15 µM. P49327. recombinant FAS-TE, OMFH fluorogenic substrate, fluorescence endpoint;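 active means compounds whose normalised, plate-corrected inhibition of enzyme fluorescence in the single-dose primary screen is 50% or more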;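 further: 0% = DMSO with enzyme and 100% = substrate without enzyme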
MPTP block = permeability transition pore inhibition | isolated mouse mitochondria, Ca2+ swelling absorbance, 30 min | inhibition, % at 10 µM | 360,000 tested, 1.4% active | AID 602449;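 active means inhibition of 50% or more, scaled per plate between neutral and stimulator controls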;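 further: 0% = DMSO wells given calcium and 100% = 1 mM EGTA wells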
Rh123 counter = Rhodamine 123 counter-screen of mitochondrial pore hits. shares compounds with MPTP block. isolated mitochondria, membrane potential, Rhodamine 123 fluorescence. inhibition, % at 10 µM. 5,000 tested, 78% active. AID 624504; in the data active means inhibition above about 22%;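 further: 0% = DMSO vehicle and 100% = positive control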
MPTP swell DR = MPTP inhibition, dose response swelling confirmation; 780 tested, 58% active; AID 651561; shares compounds with MPTP block; isolated mitochondria swelling, absorbance; IC50, µM; in the data active means IC50 below about 20 µM
MPTP cs DR = active in counter-screen for permeability transition pore inhibitors; IC50, µM; 780 tested, 49% active; shares compounds with MPTP block; isolated mitochondria counterscreen, fluorescence read-out; in the data active means IC50 below about 80 µM
* marks the source's active call; other numbers are inactive results; i = inactive; nt = not tested or not shown.

SMILES	beta cell repl	p-CIP stab down	NR3A LBD binder	FAS-TE inh	MPTP block	Rh123 counter	others
Cc1cccc(C(=O)NC(=S)NNC(=O)c2cccs2)c1	0	-9	-7	-2	54*	-12
O=C(c1cc2sccc2n1Cc1ccc(F)cc1)N1CCN(c2nc3ccccc3s2)CC1	-4	-22	0	29	90*	103*
COC(=O)c1scc(C#N)c1N/N=C(\C#N)S(=O)(=O)c1ccc(Cl)cc1	-6	-21	5	5	67*	84*
OC(c1cccc(Cl)c1)c1nc(/C=C/c2ccccc2)cs1 (stereo not given)	nt	nt	nt	19	2	nt
Cc1nc(NCc2ccco2)c2cn[nH]c2n1	nt	nt	0	-8	0	nt
COC(=O)[C@]1(C)N[C@H](CN(C)C(C)=O)[C@@H]2C(=O)N(Cc3ccccc3)C(=O)[C@@H]21	-2	nt	4	-5	1	nt
Cc1ccc(-c2ccc3c(c2)O[C@H](CN(C)Cc2cncnc2)[C@@H](C)CN([C@H](C)CO)S3(=O)=O)cc1	nt	nt	nt	6	0	nt
O=C(/C=C/c1cccc([N+](=O)[O-])c1)c1cccs1	-6	-4	0	2	2	nt
O=C(N=c1ccn(-c2nc3ccccc3nc2NS(=O)(=O)c2ccccc2)cc1)c1ccccc1Cl	3	-26	-8	-4	0	nt
COc1ccc(CNS(=O)(=O)c2ccc(F)c(C(=O)Nc3ccc(OC)cc3)c2)cc1	2	6	-23	0	0	nt
CCc1ccc(NC(=O)C2CCN(S(=O)(=O)c3ccc4c(c3)NC(=O)C(C)S4)CC2)cc1 (stereo not given)	-8	-12	0	11	98*	97*
O=C(Nc1ccccc1)Nc1ccccc1NS(=O)(=O)c1cccs1	-3	-4	22*	4	61*	65*
COc1ccc(NC(=O)c2cc(-c3cc(F)ccc3OC(C)C)n[nH]2)c(C)c1	nt	nt	nt	18	-1	nt
CC1CCC(C(C)C)C(OCC(O)CN2CCN(Cc3ccccc3)CC2)C1 (stereo not given)	-3	-22	0	-13	86*	-1	MPTP swell DR=i;MPTP cs DR=40*
O=C(Nc1ccc(Cl)cc1)OCCn1nnnc1C(c1ccccc1Cl)N1CCOCC1 (stereo not given)	-4	-6	-5	11	72*	85*
CN1C(C(=O)Nc2ccc(OC(F)(F)F)cc2)=CC(c2ccc3c(c2)OCO3)=NS1(=O)=O	-1	-1	6	24	90*	78*
CC(=O)Nc1cc(-c2cccc(F)c2)cn2c(-c3ccccc3)cnc12	nt	nt	nt	10	2	nt
CC(C)(C)NC(=O)CSc1nc2ccc(NC(=O)CSc3nnc(N)s3)cc2s1	0	2	-7	-12	67*	25*
COC(=O)c1c(NC(=O)COC(=O)c2ccccc2O)sc2c1CCCCC2	-1	-5	4	15	2	nt
CC(C)=CCC[C@H](C)C[C@@H]1CC2=C(C(=O)OC(C)(C)O2)[C@H](c2ccc(Cl)cc2)O1	nt	nt	nt	23	3	nt
CC(=O)Nc1ccc(N2CCOCC2)c(S(=O)(=O)Nc2ccccc2Cl)c1	nt	nt	nt	-3	1	nt
CC(C)CCNC(=O)c1cn(C)c2ccc(S(=O)(=O)N3CCCC3)cc2c1=O	3	-11	1	14	1	nt
CS(=O)(=O)C1=NSC2=NC(=O)/C(=C\c3cccn3-c3ccc(Cl)cc3)C(=N)N21	nt	-12	19*	2	96*	61*
CC1(C)CC(=O)C=C(c2ccc(-c3cnc4ccccc4c3)cc2)C1=O	nt	nt	nt	13	0	nt
COc1c(C)cc(C(O)c2ncc(-c3ccccc3)[nH]2)cc1C (stereo not given)	nt	nt	nt	-6	1	nt
SMILES	beta cell repl	p-CIP stab down	NR3A LBD binder	FAS-TE inh	MPTP block	Rh123 counter	others
CC(C)c1cccc(C(C)C)c1NC(=S)Nc1cccc(Cl)c1	-4	1	-1	13	88*	90*
COc1ccccc1Oc1ccc2c(c1)C(=O)N(c1cccc3ncccc13)C2=O	nt	6	3	12	96*	112*
COC(=O)c1ccccc1C(=O)c1cccc2ccccc12	-4	-6	-2	26	0	nt
O=C(Cc1cccc2ccccc12)NC(NC(=S)Nc1ccccc1Cl)C(Cl)(Cl)Cl (stereo not given)	0	7	19*	6	79*	70*
COC(=O)c1c(NC(=O)c2ccccc2)sc2c1CC(C)(C)NC2(C)C	-6	-17	-2	-1	73*	-5	MPTP swell DR=18*;MPTP cs DR=>80
COc1ccc(Cc2c(-c3cccc(Cl)c3)nc3ccc(Cl)cn23)c(C)c1	nt	nt	nt	4	0	nt
CCCNC(=O)C1(C)CCCN(C(=O)c2ccccc2OC)C1 (stereo not given)	nt	nt	nt	-8	0	nt
COc1ccccc1C(=O)Nc1ccc2c(c1)OCCO2	-3	-3	-1	-6	1	nt
Cc1nc(N2CCCCC2C)c2c(C)c(C(=O)Nc3cccc(C(F)(F)F)c3)sc2n1 (stereo not given)	-6	-8	4	21	70*	41*
CCOC(=O)[C@]12CCC=C1N(Cc1ccc(Cl)cc1Cl)C(=O)[C@H](CC(=O)NCc1ccc(OC)c(OC)c1)C2	nt	nt	nt	12	-1	nt
O=C(Cc1nc2ccccc2s1)c1ccc(O)cc1O	-3	-7	nt	nt	nt	nt
CC1(C)CC(=O)C2=C(C1)c1c(ccc3ccccc13)NC2c1cc([N+](=O)[O-])cc([N+](=O)[O-])c1O (stereo not given)	-5	-7	5	46	73*	57*
C=CCn1c(C)cc(C2=NNC(=NC(C)(C)C)SC2)c1C	0	4	-3	-13	101*	76*
CCCC1=NN2C(=N)/C(=C\c3cc(C)n(-c4cccc(C)c4)c3C)C(=O)N=C2S1	-2	-5	-16	-7	52*	5	MPTP swell DR=i;MPTP cs DR=>80
O=C(NCc1ccc(F)cc1)C(c1ccccc1)N(C(=O)c1csnn1)c1ccccc1 (stereo not given)	3	-5	1	8	-1	nt
COCCCNS(=O)(=O)c1ccc(S(=O)(=O)N2CCCC2)cc1	0	-13	1	-2	-1	nt
COc1ccc(C(=O)Nc2ccc3c(c2)C(=O)NC3=O)cc1	2	-10	0	-3	1	nt
COc1ccc(CC(=O)Nc2c3c(nn2C(C)(C)C)CS(=O)(=O)C3)cc1	2	-3	14*	-7	1	nt
CCCCCCCCC[n+]1cccc2c3ccccc3ccc21	-8	4	-1	-33	89*	117*
Fc1cccc2sc(Nc3nc4c(F)cccc4s3)nc12	-4	2	9	4	56*	69*
